Experimental data taken from the supplement of paper PMC8975748.
Structures can show the parent of a compound that is named as a salt. ± gives the standard deviation of the averaged measurements.

Tests used:
[1] = system: Saccharomyces cerevisiae BY4741 SeMeCo community; assay: mean cell size (pixel area) (pixels); higher = larger cells; conditions: 10 µM; 24 h; SM minimal medium
Outline: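 A Saccharomyces cerevisiae BY4741 community carrying four plasmids, each with a fluorescent marker and each complementing one auxotrophy, was exposed for 24 h to drug at a final 10 µM in SM medium in acoustically predosed 384-well plates. The overnight preculture (OD600 = 1.0) was diluted to OD600 = 0.3 before 70 µl was added per well. Cells were then fixed with paraformaldehyde, imaged by automated confocal microscopy and analysed in Harmony to derive mean cell pixel area per well, averaged over 3 replicates. Same SeMeCo high-content imaging drug screen: Selleck FDA-approved drugs at 10 µM, 24 h in SM medium, 384-well plates, 3 replicates.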

[2] = system: Saccharomyces cerevisiae BY4741 SeMeCo community; assay: z-score of prototroph abundance vs DMSO median; higher = larger share of this subpopulation than in DMSO controls; conditions: 10 µM; 24 h; SM minimal medium; subpopulation (auxotrophy): Prototroph
Outline: (§1)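 A Saccharomyces cerevisiae BY4741 community carried four plasmids, each restoring one auxotrophy and encoding a distinct fluorescent protein. It was pre-grown overnight to OD600 1.0, diluted to 0.3, and 70 µl was added to 384-well plates acoustically predosed with library drugs (10 µM final), then grown 24 h in minimal SM medium. Cells were paraformaldehyde-fixed and imaged by automated confocal microscopy, with single-auxotroph fluorescent strains setting thresholds and autofluorescence correction. Each subpopulation's abundance was scored as a z-score against the vehicle-well median.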

[3] = system: Saccharomyces cerevisiae BY4741 SeMeCo community; assay: z-score of subpopulation abundance vs DMSO median, subpopulation auxotrophic for M; higher = larger share of this subpopulation than in DMSO controls; conditions: 10 µM; 24 h; SM minimal medium; subpopulation (auxotrophy): M
Outline: as §1

[4] = system: Saccharomyces cerevisiae BY4741 SeMeCo community; assay: z-score of subpopulation abundance vs DMSO median, subpopulation auxotrophic for L; higher = larger share of this subpopulation than in DMSO controls; conditions: 10 µM; 24 h; SM minimal medium; subpopulation (auxotrophy): L
Outline: as §1

[5] = system: Saccharomyces cerevisiae BY4741 SeMeCo community; assay: z-score of subpopulation abundance vs DMSO median, subpopulation auxotrophic for U; higher = larger share of this subpopulation than in DMSO controls; conditions: 10 µM; 24 h; SM minimal medium; subpopulation (auxotrophy): U
Outline: as §1

[6] = system: Saccharomyces cerevisiae BY4741 SeMeCo community; assay: z-score of subpopulation abundance vs DMSO median, subpopulation auxotrophic for LU; higher = larger share of this subpopulation than in DMSO controls; conditions: 10 µM; 24 h; SM minimal medium; subpopulation (auxotrophy): LU
Outline: as §1

[7] = system: Saccharomyces cerevisiae BY4741 SeMeCo community; assay: z-score of subpopulation abundance vs DMSO median, subpopulation auxotrophic for LM; higher = larger share of this subpopulation than in DMSO controls; conditions: 10 µM; 24 h; SM minimal medium; subpopulation (auxotrophy): LM
Outline: as §1

[8] = system: Saccharomyces cerevisiae BY4741 SeMeCo community; assay: z-score of subpopulation abundance vs DMSO median, subpopulation auxotrophic for UM; higher = larger share of this subpopulation than in DMSO controls; conditions: 10 µM; 24 h; SM minimal medium; subpopulation (auxotrophy): UM
Outline: as §1

[9] = system: Saccharomyces cerevisiae BY4741 SeMeCo community; assay: z-score of subpopulation abundance vs DMSO median, subpopulation auxotrophic for HL; higher = larger share of this subpopulation than in DMSO controls; conditions: 10 µM; 24 h; SM minimal medium; subpopulation (auxotrophy): HL
Outline: as §1

[10] = system: Saccharomyces cerevisiae BY4741 SeMeCo community; assay: z-score of subpopulation abundance vs DMSO median, subpopulation auxotrophic for HLU; higher = larger share of this subpopulation than in DMSO controls; conditions: 10 µM; 24 h; SM minimal medium; subpopulation (auxotrophy): HLU
Outline: as §1

[11] = system: Saccharomyces cerevisiae BY4741 SeMeCo community; assay: z-score of subpopulation abundance vs DMSO median, subpopulation auxotrophic for HLM; higher = larger share of this subpopulation than in DMSO controls; conditions: 10 µM; 24 h; SM minimal medium; subpopulation (auxotrophy): HLM
Outline: as §1

[12] = system: Saccharomyces cerevisiae BY4741 SeMeCo community; assay: z-score of subpopulation abundance vs DMSO median, subpopulation auxotrophic for HUM; higher = larger share of this subpopulation than in DMSO controls; conditions: 10 µM; 24 h; SM minimal medium; subpopulation (auxotrophy): HUM
Outline: as §1

[13] = system: Saccharomyces cerevisiae BY4741 SeMeCo community; assay: z-score of subpopulation abundance vs DMSO median, subpopulation auxotrophic for LUM; higher = larger share of this subpopulation than in DMSO controls; conditions: 10 µM; 24 h; SM minimal medium; subpopulation (auxotrophy): LUM
Outline: as §1

[14] = system: Saccharomyces cerevisiae BY4741 SeMeCo community; assay: z-score of subpopulation abundance vs DMSO median, subpopulation auxotrophic for HLUM; higher = larger share of this subpopulation than in DMSO controls; conditions: 10 µM; 24 h; SM minimal medium; subpopulation (auxotrophy): HLUM
Outline: as §1

[15] = system: Saccharomyces cerevisiae BY4741 SeMeCo community; assay: z-score of subpopulation abundance vs DMSO median, subpopulation auxotrophic for HM; higher = larger share of this subpopulation than in DMSO controls; conditions: 10 µM; 24 h; SM minimal medium; subpopulation (auxotrophy): HM
Outline: as §1

[16] = system: Saccharomyces cerevisiae BY4741 SeMeCo community; assay: z-score of subpopulation abundance vs DMSO median, subpopulation auxotrophic for HU; higher = larger share of this subpopulation than in DMSO controls; conditions: 10 µM; 24 h; SM minimal medium; subpopulation (auxotrophy): HU
Outline: as §1

[17] = system: Saccharomyces cerevisiae BY4741 SeMeCo community; assay: z-score of subpopulation abundance vs DMSO median, subpopulation auxotrophic for H; higher = larger share of this subpopulation than in DMSO controls; conditions: 10 µM; 24 h; SM minimal medium; subpopulation (auxotrophy): H
Outline: as §1

Structure (SMILES) | mean cell size [1] | z-score of prototroph abundance [2] | z-score of subpopulation abundance [3] | z-score of subpopulation abundance [4] | z-score of subpopulation abundance [5] | z-score of subpopulation abundance [6] | z-score of subpopulation abundance [7] | z-score of subpopulation abundance [8] | z-score of subpopulation abundance [9] | z-score of subpopulation abundance [10] | z-score of subpopulation abundance [11] | z-score of subpopulation abundance [12] | z-score of subpopulation abundance [13] | z-score of subpopulation abundance [14] | z-score of subpopulation abundance [15] | z-score of subpopulation abundance [16] | z-score of subpopulation abundance [17]
O=C(O)c1cc(=O)c2c(OCC(O)COc3cccc4oc(C(=O)O)cc(=O)c34)cccc2o1 [Disodium Cromoglycate] | 12.1 ± 0.22 | 0.23 | -0.6 | -1.19 | 0.66 | -0.38 | -0.12 | -0.22 | -1.3 | -0.29 | -0.04 | -0.62 | -0.55 | -0.81 |  |  | 
CN(C)CCC[C@@]1(c2ccc(F)cc2)OCc2cc(C#N)ccc21 [Escitalopram Oxalate] | 12.4 ± 0.18 | 1.15 | 0.05 | 0.5 | -0.79 | -0.08 |  | -0.53 | -0.1 | -0.25 | -0.63 | -0.36 | -0.28 | 0.18 | -0.98 | -0.95 | 
CN(C)CCC=C1c2ccccc2C=Cc2ccccc21 [Cyclobenzaprine HCl] | 12.59 ± 0.046 | -0.37 | 0 | -0.14 | 1.16 | -0.04 | 0.01 | 1.09 | -0.13 | -0.46 | 0.13 | -0.09 | -0.09 | 0.14 |  |  | -0.68
CCCN[C@H]1CCc2nc(N)sc2C1 [Pramipexole dihydrochloride] | 12.3 ± 0.17 | 0.25 | -0.32 | -0.42 | -0.06 | -0.61 |  | 0.32 | 0.19 | -0.24 | -0.79 | 0.52 |  | 0 | -0.31 | 0 | -0.35
NC(=N\CCCCCC/N=C(N)/N=C(\N)Nc1ccc(Cl)cc1)/N=C(\N)Nc1ccc(Cl)cc1 [Chlorhexidine diacetate] | 11.5 ± 0.11 | 1.46 | -2.47 | -0.29 | -0.99 | -1.43 |  | -1.2 | 1.03 | 1.21 | 1.2 | -0.61 |  | 2.97 | -1.35 | -0.08 | 0.93
Nc1nc(=O)[nH]cc1F [Flucytosine] | 13.9 ± 0.19 | -10.3 | -3.75 | -1.32 | 0.5 | 0.49 |  | 1.6 | 13.2 | 1.33 | 35.5 | 10.3 | 4.96 | 38.3 | 17.8 | 8.85 | 
O=C(O)C1=C(CSc2nnnn2CS(=O)(=O)O)CS[C@@H]2[C@H](NC(=O)[C@H](O)c3ccccc3)C(=O)N12 [Cefonicid sodium] | 12.47 ± 0.07 | 0.12 | -0.38 | -0.08 | 0.61 | 0.98 |  | 0.3 | 0.41 | 0.39 | 0.46 | -0.26 | -0.25 | 0.08 | -0.77 |  | 0.28
CC(C)COCC(CN(Cc1ccccc1)c1ccccc1)N1CCCC1 (centres undefined) [Bepridil hydrochloride] | 12.5 ± 0.16 | -1.24 | -0.18 | 0.85 | -0.09 | 1.16 | -0.16 | 0.18 | 1.07 | 0.92 | 2.56 | 1.35 | 1.57 |  |  | 0.45 | 1.08
N=C(N)NC(=O)c1nc(Cl)c(N)nc1N [Amiloride HCl] | 12.59 ± 0.11 |  | 1.46 | 1.94 | -1.58 | -0.38 |  | -1.89 | 1.51 | -0.5 | 3.24 | -1.69 | 0.19 | 0.53 | 1.25 | -2.41 | 0.83
NCc1ccccc1CC(=O)N[C@@H]1C(=O)N2C(C(=O)O)=C(CSc3nnnn3CC(=O)O)CS[C@H]12 [Ceforanide] | 12.09 ± 0.042 |  | -0.21 | 2.29 | -0.98 | 0.89 |  | -0.41 | 2.92 | 0.38 | 0.46 | 0.56 | 2.06 | 1.14 | 1.01 | 0.2 | 2.15
COCC(=O)Nc1cc(Sc2ccccc2)ccc1N=C(NC(=O)OC)NC(=O)OC [Febantel] | 12.3 ± 0.18 | -0.31 | 1.45 | -0.03 |  | -0.37 |  | -0.56 | 1.03 | -0.05 | 0.64 | -0.11 | 0.02 | -0.82 | 1.62 | -0.73 | 0.91
CN1CCC(=C2c3ccccc3C=Cc3ccccc32)CC1 [Cyproheptadine hydrochloride] | 12.61 ± 0.097 | 0.23 | -0.18 | 0.25 | 0.43 | 0.02 |  | -0.25 | -0.02 | -0.31 | -0.45 | -0.68 | -0.73 | -0.08 | -0.58 | -0.56 | -0.32
Fc1ccc(C(c2ccc(F)cc2)N2CCN(C/C=C/c3ccccc3)CC2)cc1 [Flunarizine 2HCl] | 12.38 ± 0.06 | -1.16 | -0.21 | 2.04 | -0.07 | 0.52 |  | -0.39 | 0.64 | 0.59 | 1.25 | 0.51 | 1.42 | 1.3 | 1.01 | 0.97 | 0.98
CC[C@H](C)C(=O)O[C@H]1C[C@H](O)C=C2C=C[C@H](C)[C@H](CC[C@@H](O)C[C@@H](O)CC(=O)O)[C@H]21 [Pravastatin sodium] | 12.3 ± 0.26 | -0.86 | 0.01 | 2.2 |  | 1.81 | 1.93 | 0.47 | 0.84 | -0.65 | 0.62 | -0.32 | 0.57 | 2.71 |  | 0.26 | 0.31
CO/N=C(\C(=O)N[C@@H]1C(=O)N2C(C(=O)OC(C)OC(C)=O)=C(COC(N)=O)CS[C@H]12)c1ccco1 (some centres undefined) [Cefuroxime axetil] | 12.59 ± 0.065 | -0.04 | -0.61 | -0.95 | 1.94 | -0.86 |  |  | -0.54 | -0.22 | -0.11 | 0.05 | -0.64 | 0.39 | -0.74 |  | 
